What all share (assay): growth (OD600 after 10 h); higher = more growth (less inhibition)
The subject of experiment [1] is E. coli TESEC Alr+ wild-type control. Conditions: compound 0.1 mM; raw OD600 reference: median of DMSO wells 0.241, cell-free background 0.041. As to the method:
(§1)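 TESEC Mtb Alr E. coli, or the Alr+ wild-type control, in 384-well plates with Prestwick library compounds at 0.1 mM and 1% DMSO, across arabinose induction levels of 1E3 to 1E7 nM. Growth is read as OD600 after 10 h at 37 °C in triplicate biological replicates.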

The test system of experiment [2] is E. coli TESEC Mtb Alr. Conditions: compound 0.1 mM. As to the method:
as §1

The next experiment concerns E. coli TESEC Mtb Asd. Conditions: compound 0.1 mM. As to the method: (§2)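 TESEC E. coli strains in which the native enzyme is deleted and replaced by arabinose-inducible Mtb Asd, DapB, CysH or TrpD, each grown in its selective medium. Strains were screened against the Prestwick library at 0.1 mM and 1% DMSO in 384-well format at low and high arabinose induction. Growth is read as OD600 after 10 h in triplicate.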

For another experiment, the system named is E. coli TESEC Mtb DapB. Conditions: compound 0.1 mM. How it is done: as §2
Experiment [3] relates to E. coli TESEC Alr+ wild-type control. Conditions: compound 0.1 mM; raw OD600 reference: median of DMSO wells 0.49, cell-free background 0.052. As to the method: (§3)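 TESEC Mtb Alr E. coli (ΔaraC ΔtolC ΔentC Δalr ΔdadX, arabinose-inducible Mtb Alr) or the Alr+ wild-type control strain, grown in defined M9-fructose medium without D-alanine in 96-well plates with Prestwick library compounds at 0.1 mM and 1% DMSO. Low Alr induction is 0.1 µM arabinose and high induction is 10 mM arabinose.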

Experiment [4] concerns E. coli TESEC Mtb Alr. Conditions: compound 0.1 mM. How it is done:
as §3
This is another data set of the same source.

Setting [5] is: arabinose 1000 nM, raw OD600 reference: median of DMSO wells 0.294, cell-free background 0.041.
Setting [6] is: arabinose 10000 nM, raw OD600 reference: median of DMSO wells 0.264, cell-free background 0.041.
The mark [7] stands for this setting: arabinose 100000 nM, raw OD600 reference: median of DMSO wells 0.201, cell-free background 0.041.
Where [8] appears, read: arabinose 1000000 nM, raw OD600 reference: median of DMSO wells 0.193, cell-free background 0.041.
Where [9] appears, read: arabinose 10000000 nM, raw OD600 reference: median of DMSO wells 0.146, cell-free background 0.041.
The mark [10] stands for this setting: arabinose induction (level): High, raw OD600 reference: median of DMSO wells 0.331, cell-free background 0.041.
The mark [11] stands for this setting: arabinose induction (level): Low, raw OD600 reference: median of DMSO wells 0.417, cell-free background 0.041.
Setting [12] is: arabinose induction (level): High, raw OD600 reference: median of DMSO wells […], cell-free background 0.041.
The mark [13] stands for this setting: arabinose induction (level): Low, raw OD600 reference: median of DMSO wells 0.227, cell-free background 0.041.
[14] abbreviates: arabinose 100 nM, raw OD600 reference: median of DMSO wells 0.413, cell-free background 0.052.
Setting [15] is: arabinose 10000000 nM, raw OD600 reference: median of DMSO wells […], cell-free background 0.052.

Counter-ions that a name gives are not always drawn. ± gives the standard deviation of the averaged measurements.

`CN(C)CCOC(c1ccccc1)c1ccccc1.Cn1c(=O)c2[nH]c(Cl)nc2n(C)c1=O` [Dimenhydrinate]: the growth in experiment [1] is 0.213 ± 0.0024; in the experiment with E. coli TESEC Mtb Alr [2] (setting [5]) it was 0.255 ± 0.012; in the experiment with E. coli TESEC Mtb Alr [2] (setting [6]), 0.226 ± 0.0081; in the experiment on E. coli TESEC Mtb Alr [2] (setting [7]) it was 0.174 ± 0.011; with E. coli TESEC Mtb Alr [2] (setting [8]) it was 0.134 ± 0.01; in the experiment on E. coli TESEC Mtb Alr [2] (setting [9]), 0.133 ± 0.0031. In addition, the growth in the experiment with E. coli TESEC Mtb Asd (setting [10]) was determined as 0.261 ± 0.044; in the experiment on E. coli TESEC Mtb Asd (setting [11]), 0.342 ± 0.12; in the experiment with E. coli TESEC Mtb DapB (setting [12]), 0.174 ± 0.0038; with E. coli TESEC Mtb DapB (setting [13]), 0.197 ± 0.014; in experiment [3], 0.53 ± 0.059; in the experiment on E. coli TESEC Mtb Alr [4] (setting [14]), 0.402 ± 0.008. In addition, in the experiment with E. coli TESEC Mtb Alr [4] (setting [15]), the growth was found to be 0.319 ± 0.0044.
Consider `CC(C)NNC(=O)c1ccncc1` [Iproniazide phosphate], for which the growth in experiment [1] turned out to be 0.253 ± 0.0043; in the experiment with E. coli TESEC Mtb Alr [2] (setting [5]), 0.276 ± 0.0095; with E. coli TESEC Mtb Alr [2] (setting [6]), 0.27 ± 0.0057; in the experiment with E. coli TESEC Mtb Alr [2] (setting [7]), 0.219 ± 0.033; in the experiment on E. coli TESEC Mtb Alr [2] (setting [8]), 0.188 ± 0.007; with E. coli TESEC Mtb Alr [2] (setting [9]) it was 0.153 ± 0.0052. Besides, the growth with E. coli TESEC Mtb Asd (setting [10]) is 0.359 ± 0.057; in the experiment on E. coli TESEC Mtb Asd (setting [11]), 0.43 ± 0.014; in the experiment with E. coli TESEC Mtb DapB (setting [12]), 0.199 ± 0.02; in the experiment on E. coli TESEC Mtb DapB (setting [13]), 0.223 ± 0.034; in experiment [3], 0.496 ± 0.095; with E. coli TESEC Mtb Alr [4] (setting [14]) it was 0.417 ± 0.007. In the experiment on E. coli TESEC Mtb Alr [4] (setting [15]), this compound showed a growth of 0.374 ± 0.011.
Regarding `Cc1ccc(C(=O)c2ccc(CC(=O)O)n2C)cc1` [Tolmetin sodium salt dihydrate], the growth in experiment [1] is 0.234 ± 0.0061; in the experiment with E. coli TESEC Mtb Alr [2] (setting [5]) it was 0.281 ± 0.014; with E. coli TESEC Mtb Alr [2] (setting [6]), 0.253 ± 0.0051; in the experiment on E. coli TESEC Mtb Alr [2] (setting [7]) it was 0.169 ± 0.011; in the experiment on E. coli TESEC Mtb Alr [2] (setting [8]), 0.184 ± 0.0077; in the experiment with E. coli TESEC Mtb Alr [2] (setting [9]), 0.1348 ± 0.00087. The growth with E. coli TESEC Mtb Asd (setting [10]) worked out at 0.432 ± 0.032; with E. coli TESEC Mtb Asd (setting [11]), 0.3668 ± 0.0019; in the experiment on E. coli TESEC Mtb DapB (setting [12]), 0.197 ± 0.024; in the experiment on E. coli TESEC Mtb DapB (setting [13]) it was 0.223 ± 0.028; in experiment [3] it was 0.518 ± 0.05; in the experiment on E. coli TESEC Mtb Alr [4] (setting [14]) it was 0.387 ± 0.018. Moreover, the growth in the experiment on E. coli TESEC Mtb Alr [4] (setting [15]) worked out at 0.337 ± 0.0088.
Consider `CCN(Cc1ccncc1)C(=O)C(CO)c1ccccc1` (configuration not stated) [Tropicamide], for which the growth in experiment [1] is 0.24 ± 0.0069; with E. coli TESEC Mtb Alr [2] (setting [5]) it was 0.308 ± 0.02; with E. coli TESEC Mtb Alr [2] (setting [6]) it was 0.266 ± 0.0032; in the experiment on E. coli TESEC Mtb Alr [2] (setting [7]), 0.212 ± 0.027; with E. coli TESEC Mtb Alr [2] (setting [8]) it was 0.174 ± 0.0051; with E. coli TESEC Mtb Alr [2] (setting [9]), 0.158 ± 0.0048. Besides, the growth in the experiment with E. coli TESEC Mtb Asd (setting [10]) came out at 0.289 ± 0.021; in the experiment on E. coli TESEC Mtb Asd (setting [11]), 0.416 ± 0.022; in the experiment with E. coli TESEC Mtb DapB (setting [12]), 0.19 ± 0.0057; with E. coli TESEC Mtb DapB (setting [13]) it was 0.249 ± 0.054; in experiment [3], 0.527 ± 0.08; with E. coli TESEC Mtb Alr [4] (setting [14]), 0.413 ± 0.013. Besides, in the experiment with E. coli TESEC Mtb Alr [4] (setting [15]), the growth came out at 0.33 ± 0.0058.

The values above are taken from the supplement of paper PMC9262897, “Low-cost anti-mycobacterial drug discovery using engineered E. coli” (Nature Communications, 2022).
